# Assay results as given in PubChem BioAssay (NCATS).
# Inconclusive results are not listed. A number with no mark means an inactive call. Calls follow the shape of the dose curve; as a rule, active = well fitted inhibition curve with a large enough effect; inconclusive = small, poorly fitted or top-dose-only effect; inactive = flat fitted curve, though single readings scatter.
# Test system: astro (control astrocytes)
# Assay: Drug repurposing screens with cells derived from glioblastoma tumor samples (AID 1345199); also: nearly all actives have a fitted effect of over 40% in size
# Conditions: viability, ATP luminescence, 48 h; series mostly up to 45.9 µM; activity, negative = cell killing: at the top concentration
# How it was run: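 Four patient lines of CD133+ GBM neurospheres were screened at several concentrations; hits were retested in those lines plus three slower-growing GBM lines, using 48-hour treatment and ATP-based viability.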
# % is scaled to controls: 0 for no effect and ±100 for the full control effect.
row,SMILES,"activity, negative = cell killing"
1,N[C@H](C(=O)O)c1ccc(O)cc1,-10.9%
2,CC1(C)S[C@@H]2[C@H](NC(=O)Cc3ccccc3)C(=O)N2[C@H]1C(=O)O (tested in a mixture with another compound),-9.1%
3,N[C@H]1C(O)O[C@H](CO)[C@@H](O)[C@@H]1O (stereo partly specified),-0.391%
4,O=S(=O)(O)c1cc(I)c(O)c2ncccc12,-0.856%
5,CCCCN1CCCC[C@H]1C(=O)Nc1c(C)cccc1C,-8.57%
6,C/C(=C(\CCOP(=O)(O)O)SC(=O)c1ccccc1)N(C=O)Cc1cnc(C)nc1N,-12% [at 21.2 µM]
7,C[C@H]1O[C@H](O[C@H]2[C@H](O)[C@@H](O)[C@@H](O[C@H]3[C@H](O)[C@@H](O)[C@H](O)O[C@@H]3CO)O[C@@H]2CO)[C@H](O)[C@@H](O)[C@@H]1N[C@H]1C=C(CO)[C@@H](O)[C@H](O)[C@H]1O,-7.16%
8,C=Cc1c(C)c2cc3[nH]c(cc4nc(cc5nc(cc1[nH]2)C(C)=C5CCC(=O)O)C(CCC(=O)O)=C4C)c(C)c3C=C,-14.9%
9,CC(=O)NC(Cc1ccccc1)C(=O)O (stereo unspecified),-13.2%
10,OCC(CO)N[C@H]1C[C@](O)(CO)[C@@H](O)[C@H](O)[C@H]1O,-14.2%
11,Cc1ncc(COP(=O)(O)O)c(C=O)c1O,-8.62%
12,C#CCN(C)Cc1ccccc1,-4.73% [at 21.2 µM]
13,CN1CCC[C@@H]1Cc1c[nH]c2ccc(CCS(=O)(=O)c3ccccc3)cc12,-16.5%
14,Cc1cccc(C)c1NC(=O)CN(CC(=O)O)CC(=O)O,-0.575%
15,NS(=O)(=O)c1cc2c(cc1Cl)NC(CSCc1ccccc1)=NS2(=O)=O,-12.2% [at 21.2 µM]
16,O=c1cc[nH]c(=S)[nH]1,-23.1%
